# Measured values taken from the supplement of paper PMC10105736.
# Values without a mark were called inactive.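 How the source made its calls: active = MAPPIT score above the 99th percentile of random reference set scores in the same batch; inactive = at or below it.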
# Assays:
# Experiment in all cases: MAPPIT interaction score (arbitrary units); higher = stronger binary interaction signal, active = hit call of the paper
# ArfGAP3 = conditions: MAPPIT configuration: N-N; pair source set: Curagen_high_conf
# Method: (§1)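 MAPPIT in HEK293T cells: Drosophila bait and prey ORFs (from the FlyBi ORF collection) were co-transfected in quadruplicate, with two wells stimulated by erythropoietin. Interaction-dependent JAK-STAT activation was read out with a STAT-responsive firefly luciferase reporter. Positive calls use the 99th percentile of random reference set (RRS) scores within each batch […]. Batches Dvs01 and Dvs02 used the N-N configuration and Dvs04 the N-C configuration. Pairs come from FlyBi screens, CuraGen, DPiM, Finley Y2H, Lit-BM-16, Lit-BS-16 and RRS.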
# Art8 = conditions: MAPPIT configuration: N-N; pair source set: Curagen_high_conf
# Method: as §1
# Arts = conditions: MAPPIT configuration: N-N; pair source set: Finley_Y2H
# Method: as §1
# Pu = conditions: MAPPIT configuration: N-N; pair source set: screen_1
# Method: as §1
# Vinc = conditions: pair source set: Lit-BM-16
# Method: as §1
# Arv1 = conditions: MAPPIT configuration: N-C; pair source set: RRS
# Method: as §1
# Ass = conditions: MAPPIT configuration: N-N; pair source set: Curagen_high_conf
# Method: as §1
# Atg16 = conditions: MAPPIT configuration: N-C; pair source set: Lit-BM-16
# Method: as §1
# Atx-1 = conditions: MAPPIT configuration: N-C; pair source set: screen_4
# Method: as §1
# BEAF-32 = conditions: MAPPIT configuration: N-N; pair source set: screen_1
# Method: as §1
# 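Further: HEK293T cells with Epo stimulation, STAT-responsive firefly luciferase reporter, fold induction versus unstimulated cells divided by the larger fold induction of two negative controls lacking either bait or prey.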
binder,measurement,setting,value
CG16894 (protein) MWYSTVRNPSIALIKQGYHILAEYNLVKEELKNIYAIPSYACGLHWFGVIFVHSGIYAGSVFRFSILLPENFPADISLPTVVFSTEVLHPHICPQNKTLDLAHFLNEWRKDEHHIWHVLRYIQAIFADPEGSICTGQSSSGDLVIMDEVRNMNALNMLAKSRPEYIKRVQEQAILSRNLIYDRPPTEDPHYIIVEPYCAERHLKFMDQLKSPCWKEATSMDCSQPSEYLGHIDSSRQLDEEEANQVEKLHRGRIPEHQREESEVSL,MAPPIT interaction score,ArfGAP3,0.483
Ntmt (protein) MTTTLEEQLSDKLQMMDETTDKVQGSSKQKDDSSIAASSDAKTASPSSSDSSTKVAAPESEFYNKAQKYWSEVPATVNGMLGGLGYISAIDIQGSNVFLREIRVPGNRLALDCGAGIGRVTRNLLIPRFSCVDLVEQDPAFADKAREYCTSEDGSRGKVGQIYNVGLQKFTPTQQYDLVWTQWVLGHLTDRDLVSFFRRIKQGLAPGAFLCLKENVSSSKKTVEDRNDSSVTRPLDSYEHFLKEAGFRIVRKVKQQNFPKGLFPVYMIACKPVSKE,MAPPIT interaction score,Art8,3.74 (active)
CAP (protein) MEPGTIPSPVSAPVAAPVTPSAVAAPVQVVSPAAVAPAPAAPIAVTPVAPPPTLASVQPATVTIPAPAPIAAASVAPVASVAPPVVAAPTPPAASPVSTPPVAVAQIPVAVSAPVAPPVAATPTPVAPIPVAAPVIATPPVAASAPTPAAVTPVVSPVIATPPVVPANTTVPVAAPVAAVPAAVPVVAPVLAPAVAPAVAPVVAETPAPPPVAEIPVATIPECVAPLIPEVSVVATKPLAAAEPVVVAPPATETPVVAPAAASPHVSVAPAVETAVVAPVSASTEPPVAAATLTTAPETPALAPVVAESQVAANTVVATPPTPAPEPETIAPPVVAETPEVASVAVAETTPPVVPPVAAESIPAPVVATTPVPATLAVTDPDVTASAVPELPPVIAPSPVPSAVAETPVDLAPPVLPPVAAEPVPAVVAEETPETPAPASAPVTIAALDIPEVAPVIAAPSDAPAEAPSAAAPIVSTPPTTASVPETTAPPAAVPTEPIDVSVLSEAAIETPVAPPVEVTTEVAVADVAPPEAAADLIIEPVEPPAPIPDLLEQTTSVPAVEAAESTSSPIPETSLPPPNEAVASPEVAVAPITAPEPIPEPEPSLATPTEPIPVEAPVVIQEAVDAVEVPVTETSTSIPETTVEYPVAEKVLDPAITEAPVTTQEPDVANINDGAPATEITTPAVEIVTAAAEVSDTAIPLIDPPVPQEIAVAEIPETETKPAEVIVEQSTIPIEAPVPEVSKYAEPVISEAPAAEVPITAGDNPDNTSVGISEVVPTIAEKAVEEVPTSEIPEQSSSPSDSVPVAKITPLLRDLQTTDVSLLAIAATLDAIGEKLKDQKARNQQVMDRLCEIEKILGPPKSN,MAPPIT interaction score,Arts,0.381
same,MAPPIT interaction score,Pu,-0.205
same,MAPPIT interaction score,Vinc; MAPPIT configuration: N-C,2.37
same,MAPPIT interaction score,Vinc; MAPPIT configuration: N-N,2.53
Drak (protein) MFTEKGIFPIGDGLLDVDADRLKGLLVSCPDINEIYEVEQTPFARGKFAAVRRAIHKNTGSHFAAKFLKRRRRAQSSDKEIKHEIAVLMLCEGEDNIVNLNAVHETRSDTALLLELATGGELQTILDNEECLTEAQARHCMREVLKALKFLHDRSIAHLDLKPQNILLAGERIEDGLKLCDFGISRVVCEGINVREMAGTPDYVAPEVLQYEPLSLLTDIWSVGVLTYVLLSGFSPFGGDTKQETFLNISQCALTFPDNLFGGVSPVAIDFIRRALRIKPNDRMNATGCLDHIWLKDDCSLDRQIYLQPQSDAEEEEEEDVDDDVEDEEEEEQVEEEEEETQNVEEPTTEAPQQQQQPVQQHQLAKSGQIHSKPTHNGHHRANSGGSISKIPIATSKLQSTPSSETTTAIHTLTSNSNGHVHKPTQIVTPTRRASDSDKENTYTATFVKKPVATIQLGSSNGIEDATVVATLTLFPDAPTTPKVIRKTPTGESNGSATSVKALVKKFQLEDSSGSAVARRSGGAVTSSSGLHSPTTTSVRLNSIRRASEPLTTVYKKQTSQNGCSSTSNPSSSPGSSPTTSGSTATLLIHSQRLGNSTAPASHCVAVPATATATSSASSSNSSSGKSTSAAHHLHHHHMHHHHHHHHHHVVIAAKNAAAVAATNNLSLDQGIIC,MAPPIT interaction score,Arv1,2.34
Git (protein) MCFASSIIEAHRKLFIAPPDLDHSDPATPTISTRSKMPRGKSRLQTEVCGDCGAGDPSWASINRGILLCADCCSVHRSLGRHISIVKSLRQGNWEPSVLNFVNSLNAHGANSVWEHHLLDGSTNSTGGKHVPRWRKPTPKDALHPTKSDFIKAKHVNLTFVLKPSLQDDDDGNGSAGCLEQELSRQLHASVRTSNLETSLRFLVQGADPNYYHEDKLSTPLHMAAKFGQASQIEMLLIYGADVNALDGNGMTPLELARANNHNTIAERLLDAMYDVTDRIITFLGGKKPDHASGRHMIIPDANGADISEQLKIARGKLQLVPNKMFEELVMDLYDEVDRRECEAIWSTSTLNADHATVPFLPANPFLSATRNQGRQKLARFNRAEFTGLLTDVLVDAMRRQNMANLRPMDAPVAGHQSLQSLPYANNSMLLGSFEQGGHDPNLSDDEPIYDPVASDDDYAPVPPMAQQAIVHTPPRSANSHNEMETLRKQLNDYKSEINQLKNVVQMLSSENTQLKSKFSSASNNSVYDEPLRIDLSLSSPDTEHEPLSLPEGGTANGESGSSNDSSNQSTIKRPASMYERRLVPNVAKGNTDIRNTTSMYQMAGDGKPFGEEVKVRSDLVTRRLKELIRAMQPVPEDQKQSIAPHGELIRSAVTDLIALYANLPPNASDPSRETLKLLTRQNILIQHECENLQKAIEADDKQAIQKNTLEVRDCAFHIASAIKTLVLQFY,MAPPIT interaction score,Ass,-0.0648
Atg5 (protein) MAHDREVLRMIWEGQIGICFQADRDEIVGIKPEPFYLMISRLSYLPLVTDKVRKYFSRYISAEHQDGAVWFDFNGTPLRLHYPIGVLYDLLHPEEDSTPWCLTIHFSKFPEDMLVKLNSKELLESHYMSCLKEADVLKHRGLVISAMQKKDHNQLWLGLVNEKFDQFWAVNRRLMEPYGDLESFKNIPLRIYTDDDFTYTQKLISPISVGGQKKSLADLMAELSTPVRRAVGCRTHGIDLHEETQLQWMSEHLSYPDNFLHLSVDYKDV,MAPPIT interaction score,Atg16,2.6
CG9132 (protein) MEYESVLIVKPEVFIYKIPPRASNRGYRAGDWNLKEPTWTGRMRLVAKGTAVVLKLEDKTSGALFANCPIDTYPGVAIEAVSDSSRYFVIRVQDDNGRSAFLGLGFGDRSDSFDLNVALQDHFKWVKNQEQIEKEKTEPKQELDLGFKEGETIKINMRITKKDGSEGSSRTGKNKGSSGVLPPPPGGLGKIAPPPAAAAANTTVRQSPGVSPAHRPAAGGSEWTDYASAGGNQGQQNSANANWVQF,MAPPIT interaction score,Atx-1,2.48
Sry-delta (protein) MDTCFFCGAVDLSDTGSSSSMRYETLSAKVPSSQKTVSLVLTHLANCIQTQLDLKPGARLCPRCFQELSDYDTIMVNLMTTQKRLTTQLKGALKSEFEVPESGEDILVEEVEIPQSDVETDADAEADALFVELVKDQEESDTEIKREFVDEEEEEDDDDDDEFICEDVDVGDSEALYGKSSDGEDRPTKKRVKQECTTCGKVYNSWYQLQKHISEEHSKQPNHICPICGVIRRDEEYLELHMNLHEGKTEKQCRYCPKSFSRPVNTLRHMRMHWDKKKYQCEKCGLRFSQDNLLYNHRLRHEAEENPIICSICNVSFKSRKTFNHHTLIHKENRPRHYCSVCPKSFTERYTLKMHMKTHEGDVVYGVREEAPADEQQVVEELHVDVDESEAAVTVIMSDNDENSGFCLICNTNFENKKELEHHLQFDHDVVLK,MAPPIT interaction score,BEAF-32,4.3 (active)
